Activity calls are given as the source filed them. The calls were made as follows: active = hit-call score of the fitted dose curve at least 0.9, where 1 is the maximum; inactive = score below 0.9.

Read-out in the assay: 3-Hydroxy-3-Methylglutaryl-CoA Synthase 2 (HMGCS2), HMGCS2 (gene 3158)
The assay can be described thus: LTEA_HepaRG_HMGCS2: Life Technologies and Expression Analysis (LTEA) Assay for 3-Hydroxy-3-Methylglutaryl-CoA Synthase 2 (HMGCS2) using HepaRG (AID 2283504). To be noted: mRNA level, 48 h; actives raise or lower the signal. The protocol: LTEA_HepaRG is a cell based, multiplexed-readout assay that uses HepaRG, a human liver cell line, with measurements taken at 48 hours after chemical dosing on a 96-well plate.LTEA_HepaRG_HMGCS2 is one of 102 assay component(s) measured in the LTEA HepaRG cell culture assay. It is a marker of Steatosis.Data from the assay component LTEA_HepaRG_HMGCS2 was analyzed into 1 endpoint. This assay endpoint, LTEA_HepaRG_HMGCS2, was analyzed with bidirectional fitting relative to DMSO as the negative control and baseline of activity. Using a type of inducible reporter, measures of mRNA induction for gain or loss-of-signal activity can be used to understand regulation of transcription factor activity. To generalize the intended target to other relatable targets, this assay endpoint is annotated to the lyase intended target family, where the subfamily is HMG-CoA synthase.
A total of 1060 chemcials from the ToxCast library were tested in eight-point concentration-response experiments. Cell culture and cytotoxicity assays were conducted at Thermo Fisher Scientific's Custom Services facility (Madison, WI). A single lot of human HepaRG cells (Thermo Fisher Scientific, Frederick, MD) was used for the cell culture experiments. 96-well format collagen type I coated plates of human HepaRG cells were prepared using established methods. Briefly, cryopreserved HepaRG cells were thawed, plated at a density of approximately 100,000 cells/well in HepaRG Thaw, Plate, and General Purpose media (HPRG770, Thermo Fisher Scientific), and incubated for 48 hours. 0.5% DMSO was selected as vehicle control to balance the requisite need of DMSO in HepaRG cultures to maintain differentiation (for example, baseline metabolism, proportions of hepatocytes vs. cholangiocytes), while enabling further hepatic receptor pathway activation (for example, PXR and CAR) in response to chemical exposure. 48 hours after plating, the culture medium was replaced with HepaRG Serum-Free Incudtion Media. Cells were exposed to each test chemical in duplicate and maintained in CO2 incubators for another 48 hours. Chemical plates were thawed to room temperature and 200x concentrations of treatment groups were prepared. 8-point conentration-reponse curves were made with the highest exposure at 100 uM, followed by half-log dilutions, all in 0.5% DMSO. Each test plate contained variouse controls, induction positive controls (1mM phenobarbital), cytotoxicity positive controls ([…] aflatoxin B1), vehicle controls (0.5% DMSO), and total lysis controls (0.5% DMSO). Cell morphology images were taken using an Essen IncuCyte FLR automated microscope, with six 96-well plates imaged in about 24 minutes. Images were captured and exported and JPEG files. Spent culture media was transfered to black-well plates for the LDH assay, and remaining media was sorted at -80 C for later use. Cells were treated with RLT buffer and frozen until shipped for gene expression analysis. Total RNA was isolated from the cell suspension in 75 uL of Buffer RLT (Qiagen, Germantown, MD 20874) by Quintiles/Expression Analysis (Durham, NC) using a custom isolation procedure. Total RNA from each plate well was transferred to a preamplification plate. Fluidigm's 96.96 Dynamic ArrayTM (Fluidigm, Amsterdam, the Netherlands) technology was used for gene expression analyses by quantitative reverse transcription polymerase chain reaction (qRT-PCR, performed by Quintiles/Expression Analysis, Durham, NC)89. Standard TaqManTM Assays (Applied Biosystems/ThermoFisher Scientific, Foster City, CA) were used to assess the expression of 93 genes selected based on their selectivity and sensitivity to important hepatic receptors known to be modulated by environmental chemicals; importance in human hepatocyte functionality; and hepatotoxicity. […]
With `CC(=O)O`, the call was inactive.

`CCCCC(CC)COP(=O)(OCC(CC)CCCC)OCC(CC)CCCC` (stereo not given): the result was inactive.

Regarding `NC(=Nc1ccccc1)Nc1ccccc1`, the compound was called inactive.

With `CCCCCCCCCCCCCCOS(=O)(=O)O`, the call was inactive.

Regarding `CO[C@@H]1COCC[C@@H]1N[C@@H]1CC[C@@](C(=O)N2CCc3ncc(C(F)(F)F)cc3C2)(C(C)C)C1`, the result was inactive.

`Oc1ccccc1O`: the outcome was inactive.

A word on the AC50: it is the concentration giving half of the maximal activity seen. For `CC(C)OC(=O)C(C)(C)Oc1ccc(C(=O)c2ccc(Cl)cc2)cc1`, the AC50 was 4.29 µM (active).

For the compound `CC(=O)S[C@H](C(=O)N[C@H]1Cc2ccccc2[C@H]2CCC[C@@H](C(=O)O)N2C1=O)C(C)C`, the compound was called inactive.

Take `O=C1NC(=O)C(c2ccccc2)(c2ccccc2)N1`: the call was inactive.

As to `Cc1cc(SC2=C(O)C[C@@](CCc3ccc(N)cc3)(C(C)C)OC2=O)c(C(C)(C)C)cc1CO`, the AC50 is 16.8 µM (active).

On to `OCC(CO)n1cnc(-c2ccc(F)cc2)c1-c1ccnc(Oc2ccccc2)n1`, for which the result was inactive.

As for `CN(C)C(=O)NC1(c2ccccc2)CCN(CC[C@@]2(c3ccc(F)c(F)c3)CN(C(=O)c3ccccc3)CCO2)CC1`, the half-maximal activity concentration (AC50) is 47 µM (active).

Take `O=C(O)CN(CC(=O)O)CC(=O)O`: the call was inactive.

For `CCOCCOCCO`, the outcome was inactive.

As to `CC(=O)OC1CC(C)OC(C)O1` (stereo not given), the call was inactive.

As to `O=C(NS(=O)(=O)/C=C/c1cccs1)c1ccc(F)cc1Br`, the concentration at half-maximal activity (AC50) was 71 µM (active).

As for `Cn1cnc2c1c(=O)[nH]c(=O)n2C`, the compound was called inactive.

As for `Cc1cn([C@H]2C=C[C@@H](CO)O2)c(=O)[nH]c1=O`, the outcome was inactive.

Turning to `Oc1ccc(O)cc1`, the compound was called inactive.

As for `C/C=C/c1ccc(OC)cc1`, the outcome was inactive.

Turning to `CCCCCCCCCCCCCCCCO`, the compound was called inactive.

As for `Cc1cc(Cc2ccc(N)c(C)c2)ccc1N`, the compound was called inactive.

Turning to `S=c1[nH]c2ccccc2s1`, the compound was called inactive.

Regarding `COc1ccc(OC(F)(F)F)cc1CN[C@H]1CCCN[C@H]1c1ccccc1`, the AC50 was 78.8 µM (active).

With `CN(C)CCCN(C)CCCN(C)C`, the outcome was inactive.

As for `C#CC(O)C(CC)CCCC` (stereo not given), the outcome was inactive.

For the compound `CSc1ccc(Oc2ccc(S(N)(=O)=O)cc2CN(C)C)cc1C`, the AC50 is 63.9 µM (active).

For `CN(C)C(=O)NC1(c2ccccc2)CCN(CCC[C@]2(c3ccc(Cl)c(Cl)c3)CCCN(C(=O)c3ccccc3)C2)CC1`, the compound was called inactive.

`C/C=C/C=C/C(=O)O`: the result was inactive.

Consider `Cc1occc(=O)c1O`, for which the result was inactive.

For `N[C@@H](Cc1c[nH]c2ccccc12)C(=O)O`, the call was inactive.

For the compound `C=CCc1ccc(OC)c(OC)c1`, the result was inactive.

On to `O=NO`, for which the compound was called inactive.

With `CCCCCCCC(=O)OC`, the compound was called inactive.

`CCCC[C@H]1CN(CC2CCOCC2)C(=O)OC12CCN(C1(C)CCN(C(=O)c3c(C)ncnc3C)CC1)CC2`: the compound was classed as inactive.

On to `CC1=C(C)S(=O)(=O)CCS1(=O)=O`, for which the outcome was inactive.

For `Nc1nc(=S)c2[nH]cnc2[nH]1`, the half-maximal activity concentration (AC50) is 7.48 µM (active).

For `CC(=O)[C@@]1(O)CC[C@H]2[C@@H]3CCC4=CC(=O)CC[C@]4(C)[C@H]3CC[C@@]21C`, the outcome was inactive.

On to `CC(C)(O)c1ccc(CNC(=O)c2cccnc2Oc2ccc(F)cc2)cc1`, for which the outcome was inactive.

As for `O=C1O[C@H]([C@H](O)CO)C(O)=C1O`, the compound was classed as inactive.

Values taken from PubChem BioAssay (EPA / NIEHS).
